High-throughput results deposited in PubChem BioAssay by National Center for Advancing Translational Sciences (NCATS).
Shown are actives, neighbours in structure and some others; about 12% of the full set was active somewhere.
AmpC inh detg: blocks E. coli AmpC beta-lactamase in detergent assay; hit rate 0.041% among 370,000; AID 485294; AmpC hydrolysis of nitrocefin, absorbance 480 nm, 0.01% Triton; Potency, µM (top dose mostly 114 µM), most hits filed as inhibitors; P00811; also: nearly all actives have a fitted effect of over 25% in size
Target sequence (P00811 whole entry, looked up): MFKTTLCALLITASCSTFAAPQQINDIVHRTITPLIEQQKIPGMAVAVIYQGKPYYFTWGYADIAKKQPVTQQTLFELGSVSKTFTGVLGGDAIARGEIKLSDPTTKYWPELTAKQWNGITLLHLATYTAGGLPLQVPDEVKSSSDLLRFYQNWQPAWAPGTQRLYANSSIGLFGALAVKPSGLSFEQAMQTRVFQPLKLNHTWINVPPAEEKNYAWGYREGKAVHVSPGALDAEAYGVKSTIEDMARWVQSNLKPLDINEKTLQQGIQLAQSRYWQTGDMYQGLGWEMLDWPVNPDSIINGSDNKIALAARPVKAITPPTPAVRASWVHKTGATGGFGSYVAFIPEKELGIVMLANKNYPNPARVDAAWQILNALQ
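20 mM phosphate pH 7.0 + 0.01% (detergent screen) or 0.0001% Triton X-100; 5.3 nM AmpC reagent; cpd preinc 15 min RT; nitrocefin (800 uM stock) to start; A480 q20 s × 4 min; Activity was normalised to no-enzyme and no-compound control wells.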
AmpC no deterg: AmpC beta-lactamase inhibition without detergent; P00811; AmpC nitrocefin hydrolysis, absorbance 480 nm, 0.0001% Triton; Potency, µM (doses to about 57.1 µM), actives largely listed as inhibitors; hit rate 0.52% among 330,000; AID 485341; also: nearly all actives have a fitted effect of over 20% in size
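AmpC (5.3 nM in the dispensed reagent) in 20 mM phosphate pH 7.0 with 0.01% (detergent screen) or 0.0001% Triton X-100 was preincubated with compounds for 15 min at room temperature. Nitrocefin was then added from an 800 uM solution, and hydrolysis was followed at 480 nm.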
Pf growth 96h: P. falciparum growth inhibition at 96 hours; Potency, µM (doses to about 28.7 µM), actives largely listed as inhibitors; P. falciparum luciferase reporter growth, 96 h; hit rate 6.9% among 320,000; AID 504834
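Luminescence readout: decreased luciferase signal marks inhibited growth of reporter-expressing P. falciparum in infected red cells (2% hematocrit, 0.05% parasitemia final), exposed to compound two generations (96 h, 37 C, 5% CO2).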
Sm TGR inh: inhibitors of Schistosoma mansoni thioredoxin glutathione reductase | purified TGR, DTNB reduction, TNB absorbance 405 nm | hit rate 3% among 360,000 | AID 485364 | Potency, µM (top dose mostly 114 µM), most hits filed as inhibitors | Q962Y6; also: nearly all actives have a fitted effect of over 60% in size
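TGR 20 nM + NADPH 100 uM (dispensed conc.), cpd preinc 15 min RT; start with NADPH (500 uM addition) then DTNB (15 mM addition). Kinetic TNB absorbance, 405 nm filter. Four-parameter Hill fit across titration.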
SARS PLP yeast: inhibitors of SARS-CoV papain-like protease in yeast. S. cerevisiae expressing SARS-CoV PLpro, growth rescue. Potency, µM (titrated, usually from 32.9 µM), actives largely listed as activators. hit rate 0.19% among 330,000. AID 485353; calls by dose curve; also: nearly all actives have a fitted effect of over 55% in size
Pf growth 48h: inhibits P. falciparum growth in the first generation, 48 h | P. falciparum luciferase growth in erythrocytes, 48 h | Potency, µM (titrated, usually from 28.7 µM), usual class: inhibitors | hit rate 5.9% among 310,000 | AID 504832
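Luciferase-expressing parasites in RBCs, 2% Hct / 0.1% parasitemia final; RPMI 1640 + 0.5% Albumax; 37 C, 5% CO2, one generation; luminescence read-out, lower signal = inhibition.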
Large screens that a line does not name were inactive. Unless noted, calls follow the shape of the dose curve; as a rule, active = well fitted curve in the direction sought with a large enough effect; inconclusive = small, poorly fitted or top-dose-only effect, or another doubt; inactive = no such curve, though single readings can be large; an effect the other way counts as inactive or inconclusive.

Cc1ccc(NC(=O)C2CCN(S(=O)(=O)c3ccc4c(c3)NC(=O)C(C)S4)CC2)c(C)c1 (centres undefined)	Pf growth 96h inconclusive, Pf growth 48h inconclusive
Cc1ccc(S(=O)(=O)N(CC(=O)NCc2ccco2)C2CCCCC2)cc1	Pf growth 96h inconclusive, Sm TGR inh 44.7µM, Pf growth 48h inconclusive
Cc1ccc(CCNC(=O)c2cc3sccc3n2Cc2ccc(F)cc2)cc1	none (no result: AmpC no deterg, Pf growth 96h, SARS PLP yeast, Pf growth 48h)
COc1ccc(/C=C/C(=O)NCCSCc2ccco2)cc1	Pf growth 96h 9.3µM, Sm TGR inh inconclusive
O=C1CC(N2CCN(c3ccc(O)cc3)CC2)C(=O)N1Cc1cccs1 (centres undefined)	AmpC inh detg inconclusive, Sm TGR inh 50.1µM, Pf growth 48h inconclusive
Cc1cc(S(=O)(=O)N2CCCCC2)ccc1OCC(=O)N1CCOCC1	none
O=C(O)CC1CCCC(c2ccccc2)C1=O (centres undefined)	Pf growth 96h 13µM, SARS PLP yeast inconclusive
O=C(Nc1cccc(/C=C/c2ccccn2)c1)c1ccc(-n2cncn2)c([N+](=O)[O-])c1	AmpC no deterg inconclusive, Pf growth 96h 4.7µM, Pf growth 48h 5.2µM
COc1ccc(C)cc1S(=O)(=O)N1CCCCCC1	Pf growth 48h 2.08µM
Oc1ccc2ccccc2c1CN1CCN(c2ccccc2F)CC1	Sm TGR inh 11µM, Pf growth 48h inconclusive
CCCC(C(=O)Nc1ccncc1)c1ccccc1 (centres undefined)	Pf growth 96h 2.9µM, Pf growth 48h inconclusive
CCc1ccc2oc(-c3ccc(NC(=O)c4cccc(Cl)c4Cl)cc3)nc2c1	none (no result: AmpC no deterg, Pf growth 96h, SARS PLP yeast, Pf growth 48h)
CCC1=C(OC(=O)N(CC)CC)N2C(=O)OC(=NCCc3c[nH]c4ccccc34)[C@]2(Cc2ccccc2)[C@H]2C1=CC[C@H]1C(=O)N(CC)C(=O)[C@H]12	Pf growth 96h 13µM, Pf growth 48h 9.3µM
CCOC(=O)C1CCCN(Cc2nc(Cc3ccccc3Cl)no2)C1 (centres undefined)	Pf growth 96h inconclusive
NC(=O)c1ccnc2c(O)cccc12	AmpC inh detg inconclusive, Pf growth 96h 11.7µM, Pf growth 48h inconclusive
Cc1ccc(Nc2cc(=O)[nH]c(=O)[nH]2)cc1C	Pf growth 48h inconclusive
Cc1ccc(S(=O)(=O)N2CCN(C(=O)COc3ccc(Br)cc3)CC2)cc1	AmpC inh detg inconclusive, Pf growth 96h inconclusive, Pf growth 48h 13.1µM
CCCCNC(=O)c1cc2c(=O)n(CC)c3ccccc3c2s1	Pf growth 96h 6.57µM
O=C(COC(=O)c1cncc(Br)c1)Nc1nc(-c2ccc(F)cc2)cs1	none
O=C(O)CCC(=O)Nc1ccc(SSc2ccc(NC(=O)CCC(=O)O)cc2)cc1	Pf growth 48h inconclusive
COc1ccccc1CNc1ncnc2c1nnn2C	none (no result: AmpC no deterg, Pf growth 96h, SARS PLP yeast, Pf growth 48h)
CCOc1ccc(CN2CCNC(=O)C2CC(=O)N(C)Cc2nonc2C)cc1 (centres undefined)	none
COc1cc(CCC(=O)N2CCN(c3ncccn3)CC2)cc(OC)c1OC	none
COc1cc(OC)c(N(C)S(=O)(=O)c2cccc(C(=O)Nc3nnc(C4CC4)s3)c2)cc1Cl	Pf growth 96h inconclusive, Pf growth 48h 13.1µM
COc1ccc(S(=O)(=O)Nc2ccc(F)c(F)c2)cc1Cl	none (no result: Pf growth 96h)
COC(=O)c1ccc(NC(=O)C(C)Sc2nc(=O)cc(N)n2CCc2ccccc2)cc1 (centres undefined)	none (no result: AmpC no deterg, Pf growth 96h, SARS PLP yeast, Pf growth 48h)
CCCC(=O)Nc1nnc(SCC(=O)N2CCCCC2)s1	none
Oc1ccc(-c2c(C3=CCCCC3)sc3ccccc23)cc1	AmpC inh detg inconclusive, Pf growth 96h inconclusive, Sm TGR inh 79µM
O=C(COc1ccccc1[N+](=O)[O-])N1CCN(S(=O)(=O)c2ccccc2)CC1	none
CCOC(=O)c1c(CSC(=N)N)n(-c2ccc(Br)cc2)c2cc(Br)c(OC(C)=O)cc12	Pf growth 96h inconclusive, Pf growth 48h 1.9µM
O=C(CCCN1CCC(O)(c2ccc(Cl)cc2)CC1)c1ccc(F)cc1	Pf growth 96h 6.6µM, Pf growth 48h 7.4µM
CC(C)c1ccc(/C=C(\NC(=O)c2ccccc2)C(=O)NCCN2CCOCC2)cc1	Pf growth 96h inconclusive
